The results in this text go back to PubChem BioAssay (NCI).

Molecules are shown by their SMILES. “And” between values parts separate entries of the source, which are not always exact repeats. Equal values may be shown once. This is part of a sample that, as a whole, favours compounds with a hit. Of some 83,000 tested, about 20% had one in any assay.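 Compound tested at a single concentration for 48 hours in 96-well plates; a percent growth value below 10 was scored as active.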 The source made the active and inactive calls.

This experiment relates to MDA-MB-468 breast. The experiment can be described thus: NCI-60 one-dose screen, 48 h (100 = growth as untreated, 0 = no growth, -100 = all killed). To be noted: 10 µM unless noted.
For `Cc1cc(C(O)CN(C)C)cc2c1ccc1cc(C(C)C)ccc12` (stereo not given), the growth is -88.6% (active).
Turning to `Nc1nc(N)c2c(n1)NC(c1ccc(C(F)(F)F)cc1)CC(c1ccc(Nc3nc(NCCO)nc(N4CCOCC4)n3)cc1)=N2` (stereo not given), the growth was 68.3% (inactive).
Under `Clc1ncccc1Nc1ccc2nnc(-c3ccncc3)n2n1` stands 99.9% (inactive).
As to `c1cc(-c2nc3ccc4[nH]ncc4c3c3c2CCCC3)[nH]n1`, the growth is 43.6% (inactive).
Under `COc1cc(NC2=C(Cl)C(=O)c3nc(C)ccc3C2=O)cc(OC)c1` stands -78.5% (active); under `O[C@@H]1Cc2ccc3ccccc3c2N[C@H](c2ccoc2)C1`, 79.4% (inactive).
Under `CCOC(=O)c1cc(C(=O)c2ccc(F)cc2F)n2ccccc12` stands 102% (inactive); under `CCN(CC)CCOc1ccc2c(-c3ccccc3)c(-c3ccc(OC)cc3)c(=O)oc2c1`, 44.5% (inactive); under `Cc1nn(-c2nc3ccccc3[nH]2)c2c1C(c1ccc(O)cc1)CC(=O)N2` (stereo not given), 92.8% (inactive).
Under `CCCCn1c(=O)c(-c2cc(-c3ccc(Cl)cc3)nc(-c3ccc(Cl)cc3)c2)cc2cc(Cl)ccc21` stands 108% (inactive).
For `CCCCCCCCCCN=C(N)N=C(N)N`, the growth was -12.9% (active).
`CN1CCN(c2ccc(NC3=C(Cl)C(=O)c4ncccc4C3=O)cc2C(F)(F)F)CC1`: the growth is -79.2% (active).
For `COc1cc(C2CC(=O)c3ccccc3N2)cc(OC)c1OC` (stereo not given), the growth was 90.5% (inactive).
As for `COc1ccc(C(=O)c2cc(C)c(OC)c(C)c2)c(OC)c1NC(C)=O`, the figure is 12.4% (inactive).
As for `CC1=CCC2C1CC=C(C)C(CC[C@H]1[C@@](C)(O)CCC3OC(C)(C)[C@H](OC(=O)c4ccccc4)CC[C@@]31C)C2(C)C` (stereo not given in full), the figure is 64.8% (inactive); as for `CO/N=C/C=C\C(=O)N/C=C/C[C@H]1/C=C/[C@H](O)/C=C\C=C\c2cccc(O)c2C(=O)O1`, 59.1% (inactive) and 46.3% (inactive); as for `N#C/C(=C\c1ccc(Cl)cc1)n1nnc2cc(F)c(F)cc21`, 3.5% (active).
Take `COc1ccc(C2CC(=O)Oc3c(OC)c4c(c(OC)c32)OCO4)cc1` (stereo not given): the growth is 96.9% (inactive).
As to `COc1cc(/C=N/NC(=O)Cn2c(C(C)C)nc3ccccc32)ccc1O`, the growth is 84.9% (inactive).
Regarding `Clc1ccc(Nc2nnc(-c3ccc4c(c3)OCO4)o2)cc1`, the growth was 106% (inactive).
Consider `CNC(=S)Sc1ccc([N+](=O)[O-])cc1[N+](=O)[O-]`, for which the growth was 35.6% (inactive).
On to `COc1ccc(-c2cc(-c3ccc(N(C)C)cc3)nc(NC(=O)c3ccncc3)n2)cc1`, for which the growth is 75.5% (inactive).
Under `O=C(Nc1ccc(I)cc1)c1cc([N+](=O)[O-])ccc1O` stands 9.76% (active); under `CN(CC(=O)N(Cc1ccc(C2CCCCC2)cc1)c1ccc(C(=O)NO)cc1)S(=O)(=O)c1c(F)c(F)c(F)c(F)c1F`, -36.3% (active).
In the case of `COC1OC(COC(C)=O)C(OC(C)=O)C(OC(C)=O)C1OC(C)=O` (stereo not given), the growth was 108% (inactive).
For the compound `CC(=O)NC(N)=S`, the growth was 109% (inactive).
As for `S=c1nn[nH]c2ccccc12`, the figure is 117% (inactive).
Under `COc1ccc(CNC(=O)C(=O)[C@H](Cc2ccccc2)NC(=O)c2[nH]c3ccccc3c(=O)c2C)cc1` stands 98.4% (inactive).
Under `Cc1nc2ccccc2c(/C=C/c2ccccc2)c1C(=O)/C=C/c1ccc(C(F)(F)F)cc1` stands -67.8% (active).
With `CCCCCCCCCCCCCCCCCCOc1ccccc1N`, the growth is 101% (inactive).
As for `COc1cc(-c2nc3occn3c2-c2ccnc(NCCNS(=O)(=O)c3ccc(Cl)cc3)n2)ccc1F`, the growth was 63.1% (inactive).
Regarding `Cc1nccc2c3ccc(OCc4cn(-c5ccc(Br)cc5)nn4)cc3n(CC(C)C)c12`, the growth is 5.61% (active).
With `COc1ccc(-n2c(/C=C/c3ccc(O)c(OC)c3)cc(/C=C/c3ccc(O)c(OC)c3)nc2=O)cc1`, the growth is 29% (inactive).
Consider `CSc1nc2c(c(=O)n1C)C(c1ccccc1)C1=C(N2)/C(=C/c2ccccc2)CCC1` (stereo not given), for which the growth is 34.7% (inactive).
With `O=C(Nc1cccc([N+](=O)[O-])c1)c1cc2ccccc2cc1O`, the growth is -42.8% (active).
As for `O=C(N/N=C/c1ccc(Cl)cc1)c1ccc(Cc2n[nH]c(=O)c3cccnc23)cc1`, the figure is 89.8% (inactive); as for `Nc1nc2cc(O)ccc2n2cc3c(F)cccc3c12`, 18.6% (inactive).
For the compound `CCCC(=O)NC(c1cccnc1)c1cc(Cl)c2cccnc2c1O` (stereo not given), the growth was 30.2% (inactive).
With `O=C(O)c1cn(C2CC2)c2cc(N3CCN(C(=O)CSc4nnc(-c5ccc(Cl)cc5)n4-c4ccccc4)CC3)c(F)cc2c1=O`, the growth is 101% (inactive).
Under `COc1ccc(CCO)cc1` stands 101% (inactive).
